Measurements published in PubChem BioAssay AID1259313 (Sanford-Burnham Center for Chemical Genomics, 2017).
Among all 340,000 compounds or so, about 8,500 (2.5%) were called active. This excerpt belongs to a sample that is enriched for actives. Values without a mark were called inactive.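 How the source made its calls: active means melting temperature shift of at least 10% of the positive control shift, at one fixed dose; inactive means the rest.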

System: Glutamate receptor ionotropic, NMDA 3A (GRIN3A) ligand-binding domain
Experiment: NR3A LBD thermal stabilization by compounds – biophysical, differential scanning fluorimetry, uHTS, primary screen (AID 1259313)
Conditions: at 25 µM, hits give high values, 0% = protein alone, 100% = glycine-bound protein

SMILES | Tm shift relative to glycine control
Cc1nn(-c2ccccc2)c2c1C(c1ccc(F)cc1)C(C#N)=C(N)O2 (stereo not given) | -4.31%
Cc1c(C(=O)Nc2cccc(S(=O)(=O)N3CCOCC3)c2)oc2ccccc12 | -5.92%
N#Cc1ccc(C(c2nnnn2CCc2ccccc2)N2CCCCCC2)cc1 (stereo not given) | 1.53%
O=C(Nc1ccccc1)c1ccc(NC(=O)c2cccs2)cc1 | 27% (active)
COc1ccc(CCNC(=O)C(=O)Nc2ccc3nc4n(c(=O)c3c2)CCCCC4)cc1OC | -0.47%
CCC[C@@H]1C[C@@]1(CCC)[C@@H](NC(=O)c1ccccc1)c1ccc(C(=O)OC)cc1 | -0.95%
Cc1cc(Cl)ccc1C(=O)C1CCCN(C(=O)CCN2CCCO2)C1 (stereo not given) | -1.36%
O=C(CCCN1C(=O)CSc2ncccc21)N1CCN(c2cccc(C(F)(F)F)c2)CC1 | -1.45%
Cc1ccc(Cl)c(OCC(=O)NN2CCN(C)CC2)c1 | -1.17%
CCn1c(O)c(N=NC(=O)c2cccc(S(=O)(=O)N3CCCCC3)c2)c2ccccc21 | -34.1%
O=C(NN=Cc1ccccc1O)C(=O)NN=Cc1ccccc1O | -0.25%
Cc1ccc(C(=O)OCC(=O)NC(=O)Cc2ccccc2)c(O)c1 | 0.78%
COc1ccc(S(=O)(=O)N2CCN(C(=O)N(C)C)C2C)cc1 (stereo not given) | -2.39%
CCN1C(=O)C(=O)N(CC(=O)Nc2cc(C)ccc2C)C1=O | 1.68%
Cc1cc(C(=O)N/N=C/c2cc([N+](=O)[O-])cc(C)c2O)n[nH]1 | -7.09%
O=C(CSc1nc(Nc2ccccc2)nc(N2CCOCC2)n1)Nc1cc(Cl)ccc1O | 32.6% (active)
Cc1ccc(NS(=O)(=O)c2ccc(N/N=C/c3ccccc3OCC(=O)O)c([N+](=O)[O-])c2)c(C)c1 | 3.61%
N#CCCN(CCC#N)c1nnc(-c2ccccc2)s1 | 2.17%
CCc1ccc(NC(=O)Cn2nnc(C(=O)NCc3ccc4c(c3)OCO4)c2N)cc1 | 8.72%
Cc1cc(Nc2ccc(Br)cc2)nc2ccccc12 | 45.6% (active)
O=C(CSc1ccccc1)Nc1ccc(C(=O)Nc2cccc(O)c2)cc1 | 29.4% (active)
O=C(NCCS(=O)(=O)N1CCN(c2ccccc2F)CC1)c1ccc(Br)o1 | 121% (active)
Oc1ccc(N=Cc2sc3ccccc3c2Cl)cc1 | 15.5% (active)
O=C(CN1CCOc2ccccc21)N1CCC(Cc2ccccc2)CC1 | -1.44%

SMILES | Tm shift relative to glycine control
COc1ccc(CCNC(=O)C(=O)NCC2CCNCC2)cc1OC | -0.1%
Cc1ccc(S(=O)(=O)NCCc2nnc3ccc(SCc4cccnc4)nn23)cc1 | -2.44%
COc1cccc(CNS(=O)(=O)c2ccc3c(c2)CC(C)N3C(C)=O)c1 (stereo not given) | 2.23%
CCc1ccc(NC(=O)Cn2nc(C)c([N+](=O)[O-])c2C)cc1 | -12.5%
COc1ccc(Br)cc1CN(C)CC(=O)Nc1cc(Cl)cc(Cl)c1 | -14.8%
C=CCN1C(=O)C(O)(CC(=O)c2ccccn2)c2ccccc21 (stereo not given) | -0.48%
CN(Cc1ccccc1)C(=O)CCNC(=O)Cn1cnc2ccccc2c1=O | 1.47%
Cc1ccc(C(=O)Nc2ccccc2-c2ccccc2)cc1S(=O)(=O)Nc1ccccc1 | 9.58%
O=C1c2ccccc2C(=O)N1CC1c2ccccc2CCN1S(=O)(=O)c1ccccc1 (stereo not given) | -1.14%
COCc1nc2ccccc2n1Cc1ccccc1Br | -1.6%
COCCN1C2=C(COC(C)(C)C2)C(=S)NC1c1ccccc1 (stereo not given) | -0.64%
O=C(Cn1c(-c2cscn2)nc2ccccc21)Nc1ccc(Cl)cc1 | -2.29%
COc1ccc(C2=Nn3c(nnc3-c3ccccc3OC)SC2)cc1OC1CCCC1 | -1.54%
CCN(C(=O)COC(=O)CCOc1cccc(C)c1)c1c(N)n(Cc2ccccc2)c(=O)[nH]c1=O | 0.18%
Cc1c(NS(=O)(=O)c2cccc(C(=O)Nc3ccc(SC(F)F)cc3)c2)c(=O)n(-c2ccccc2)n1C | -4.82%
Nc1nc(SCC(=O)Nc2ccc(Cl)cc2C(F)(F)F)n[nH]1 | 0.67%
CCOC(=O)CNc1nc2ccccc2n2c(C)nnc12 | -9.54%
COc1ccc(C(=O)C2CCCN(Cc3cccn3-c3ccccn3)C2)c(C)c1 (stereo not given) | 0%
COc1ccc(CNC(=O)CN2CCC(n3nnc4cc(F)ccc43)CC2)cc1 | 0.17%
C/C(=N\N)c1c(-c2ccccc2)c2cc(Br)ccc2[nH]c1=O | -2.09%
CCN1C(=O)C(CC(=O)Nc2cc(C)ccc2C)SC1=Nc1ccc(S(N)(=O)=O)cc1 (stereo not given) | 14.2% (active)
CCCOC(=O)c1ccc(N2C(=O)c3ccccc3C2=O)cc1 | -1.6%
Cc1ccc(-n2ncc(C(=O)NC3CC3)c2C2CCN(C(=O)OC(C)(C)C)CC2)c(C)c1 | 13.4% (active)
COc1ccccc1NC(=O)COC(=O)COc1ccccc1F | 0.17%

SMILES | Tm shift relative to glycine control
O=C(O)c1ccccc1/C=N/Nc1ccc(S(=O)(=O)Nc2ccc(Cl)cc2)cc1[N+](=O)[O-] | 9.21%
CCCc1cc(C(=O)Nc2ccc(C(=O)OC)cc2)cs1 | -10.4%
CC(=O)Nc1ccc(C(=O)NNC(=O)CCCCC(=O)NNC(=O)c2ccc(NC(C)=O)cc2)cc1 | -2.46%
Cc1cc(C(=O)OCC(=O)NCc2ccco2)c(C)n1-c1ccccc1 | -1.04%
O=C(COC(=O)c1ccc(Cl)nc1)NCc1ccc2c(c1)OCO2 | -1.93%
Nc1c(-c2ccc(F)cc2)cnn1C1CCS(=O)(=O)C1 (stereo not given) | -1.17%
CCN(CC)c1ccc(C(=O)NNC(=O)CCc2nc3ccccc3c(=O)[nH]2)cc1 | -0.56%
NS(=O)(=O)c1ccc(N=Nc2c(O)[nH]c3ccc(Br)cc23)cc1 | 23.4% (active)
O=C(NCCc1c[nH]c2ccccc12)c1cc2ccccc2oc1=O | -6.92%
CCOc1ccc(N=C2NC(=O)S/C2=C\c2ccc(O)cc2)cc1 | 15.1% (active)
CCCC(=O)N(CCN1CCOCC1)c1nc2ccc(OCC)cc2s1 | -6.33%
O=C(COc1ncnc2c(Cl)cc(Cl)cc12)N1CCN(S(=O)(=O)c2ccccc2)CC1 | -7.02%
CN(CC(=O)NCCc1ccc(S(N)(=O)=O)cc1)CC(=O)Nc1ccc(F)c(F)c1F | -1.98%
C#CCOCCOCCOCCNc1nc(N2CCN(C(=O)CCCCCCCCCCNC(=O)[C@H](CCCCN)n3cc(C)nn3)CC2)nc(N2CCN(C(=O)CCCCCCCCCCNC(=O)[C@H](CO)n3cc(CCCSC)nn3)CC2)n1 | 24.7% (active)
COc1ccc(-c2ccc3nnc(SCC(=O)Nc4ccc(NC(C)=O)cc4)n3n2)cc1 | -5.8%
Cc1nc2ccccn2c(=O)c1NC(=O)c1cccs1 | 2.62%
COCCCN1C(=O)c2ccc(C(=O)OCC(=O)NCc3ccccc3OC)cc2C1=O | -0.26%
CC(C)(C)NC(=O)CN(Cc1cccs1)C(=O)CNS(=O)(=O)c1ccccc1 | -2.34%
c1c2c(cc3sc(N4CCCCC4)nc13)OCCO2 | 8.4%
CNC(=O)c1[nH]cnc1C(=O)N[C@@H](CC(C)C)C(=O)OCc1ccccc1 | -3.33%
NS(=O)(=O)c1ccc(CCNC(=O)CN2C(=O)c3ccccc3S2(=O)=O)cc1 | 3.53%
CNc1nc(=O)n(C2CCCO2)cc1C (stereo not given) | -4.19%
O=C(CCNS(=O)(=O)c1ccccc1)NCCSc1ccc(Br)cc1 | -2.33%
O=C1NN(c2ccccc2)C(=O)/C1=C/c1ccc(-c2cccc(C(=O)O)c2)o1 | -14.4%

SMILES | Tm shift relative to glycine control
O=C(N/N=C/c1ccccc1O)C1CCCC1 | -0.52%
Cc1ccc(NC(=O)Nc2ccccc2)c(Br)c1 | -0.75%
CCCCn1c(N)c(N(CCOC)C(=O)c2cccc(OCc3ccccc3)c2)c(=O)[nH]c1=O | 1.68%
COc1cc2ccccc2cc1C(=O)N(CCN(C)C)c1nc2c(F)cccc2s1 | 3.31%
COc1ccc2nc(Nc3nc(-c4cc5ccccc5oc4=O)cs3)sc2c1 | 24.7% (active)
O=C(NCCc1c[nH]c2ccc(Cl)cc12)c1ccc([N+](=O)[O-])cc1 | 17.5% (active)
Cc1ccc2nsnc2c1NC(=O)c1ccccc1[N+](=O)[O-] | -9.29%
CCN1C(=O)[C@H]2[C@@H](c3ccc(SC4CCCCC4)c(OC)c3)N[C@@](Cc3ccccc3)(C(=O)OC)[C@H]2C1=O | 15.5% (active)
COCC(C)N=CC1=C(O)CC(C)(C)CC1=O (stereo not given) | 1.32%
CC(C)N(C(=O)CSc1nnc(NC2CC2)s1)c1ccccc1 | -1.56%
Cc1cccc(-n2c(C)cc(/C=N\NC(=O)c3cccs3)c2C)c1 | 11.5% (active)
Cc1ccc(S(=O)(=O)NNC(=O)Nc2cccc3ccccc23)cc1 | 1.46%
CCc1ccc(NC(=O)Cn2nnc(C(=O)NCc3ccc(OC)cc3)c2N)cc1 | 24.6% (active)
CCOC(=O)C1=C(C)c2ccccc2OC1C(=O)OCC (stereo not given) | 0.67%
CCOc1cc(/C=N/Nc2cc(C)nc3ccc(C)cc23)ccc1O | -6.31%
COc1ccc(F)cc1S(=O)(=O)NCC(c1ccc2c(c1)OCO2)N1CCN(C)CC1 (stereo not given) | -1.98%
CC(C(=O)NC1CCCC1)N1CCN(S(=O)(=O)c2ccccc2Cl)CC1 (stereo not given) | 16.8% (active)
O=C(/C=C/NCc1ccc(F)cc1)c1ccccc1 | 0.09%
COc1cc(NC(=O)c2cccs2)ccc1NC(=O)c1ccccc1Cl | 11.9% (active)
CN1CCN(c2nc(Nc3ccc(O)cc3)nc3ccccc23)CC1 | -0.23%
COc1ccc([C@H]2[C@H](C(C)=O)N3N=Cc4ccccc4C3C23C(=O)OC(C)(C)OC3=O)cc1 (stereo not given in full) | 1.26%
NC(=O)Cc1ccc2sc(-c3ccccc3)nc2c1 | -2.6%
Clc1cccc(N=C2NN=C(c3ccc4c(c3)OCCO4)CS2)c1 | 12.7% (active)
